Measured values published in PubChem BioAssay (Tox21).
The source made the active and inactive calls. Where a call stands in place of a potency, no number is given. The call rests on the fitted dose curve.

Target: Muscarinic acetylcholine receptor M1 (Homo sapiens) (UniProt P11229)
Experiment: Cholinergic receptor muscarinic 1 (CHRM1) small molecule agonists, cell-based qHTS assay (AID 1963589); further: nearly all actives have a fitted effect of over 35% in size
Settings: CHRM1-CHO cells, agonist mode, calcium flux fluorescence; series mostly up to 76.8 µM
Excerpt: National Center for Advancing Translational Sciences [NCATS]
Division of Preclinical Innovation [DPI]
U.S. Environmental Protection Agency [EPA]
National Institutes of Environmental Health Sciences [NIEHS]
National Toxicology Program [NTP]
U.S. Food and Drug Administration [FDA]
The CHRM1 is a muscarinic receptor. This receptor plays a crucial role in learning and memory processes and has long been identified as a promising therapeutic target for the improvement of cognitive decline in Alzheimer's disease (AD). The CHRM1-CHO cell line stably expressing human muscarinic acetylcholine receptor M1 (CHRM1) can be used for screening agonists and antagonists of interactions between CHRM1 and its ligands. The CHRM1-CHO Calcium Flux Assay is a homogeneous fluorescence-based assay for detecting the intracellular calcium level using FDSS kinetic plate reader system.
CHRM1-CHO cells were dispensed at 1000 cells/3uL/well in 1536-well black-clear bottom plates using a Multidrop Dispenser. After the assay plates were incubated at a 37 C/5% CO2 incubator for 18 h, 3 uL of Dye Loading Buffer was transferred to the assay plate by a Flying Reagent Dispenser. The assay plates were incubated at 37 C for 1h. For agonist mode, 23 nL of compounds dissolved in DMSO, positive controls or DMSO only was transferred to the assay plate by a pin tool. […] Each test compound was measured at 15 concentrations in three independent runs.

Sequence of Muscarinic acetylcholine receptor M1 (Homo sapiens) (P11229 whole entry, looked up): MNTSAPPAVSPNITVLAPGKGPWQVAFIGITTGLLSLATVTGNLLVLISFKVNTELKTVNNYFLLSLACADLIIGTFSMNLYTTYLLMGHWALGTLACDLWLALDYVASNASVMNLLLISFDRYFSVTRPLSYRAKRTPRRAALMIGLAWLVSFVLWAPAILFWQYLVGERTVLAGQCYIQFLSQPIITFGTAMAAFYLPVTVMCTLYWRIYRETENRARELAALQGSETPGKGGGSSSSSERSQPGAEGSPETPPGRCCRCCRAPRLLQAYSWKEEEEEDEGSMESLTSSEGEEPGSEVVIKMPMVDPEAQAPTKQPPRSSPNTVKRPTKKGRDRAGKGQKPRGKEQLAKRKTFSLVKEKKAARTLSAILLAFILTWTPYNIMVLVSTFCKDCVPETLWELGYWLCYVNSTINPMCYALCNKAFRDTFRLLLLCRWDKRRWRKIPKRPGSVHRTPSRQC

Compound | Potency
CC(CN=Cc1ccccc1O)N=Cc1ccccc1O (stereo not given) | inactive
Cc1ccc(O)c(C(C)(C)C)c1 | inactive
CCN(Cc1cccc(S(=O)(=O)O)c1)c1ccc(C(=C2C=CC(=[N+](CC)Cc3cccc(S(=O)(=O)[O-])c3)C=C2)c2ccccc2)cc1 | inactive
COc1nc(N)nc2c1ncn2[C@@H]1O[C@H](CO)[C@@H](O)[C@@H]1O | inactive
O=P(O)(O)OP(=O)(O)O | inactive
C=Cc1ccc(C=C)cc1 | inactive
CC(=O)O[Si](C)(OC(C)=O)OC(C)=O | inactive
S=C([S-])NCCNC(=S)[S-].S=C([S-])NCCNC(=S)[S-].[Mn+2].[Zn+2] | inactive
CC(C)=CCCC(C)CC(=O)O (stereo not given) | inactive
Cc1cc(NC(=O)C(=O)O)cc(C)c1Oc1ccc(O)c2c1CCC2 | inactive
Cc1cccc(C(=O)O)c1O | inactive
O=C(O)c1ccccc1C(=O)OCc1ccccc1 | inactive
CC(=O)SCc1ccco1 | inactive
Cc1ccc(O)c(N)c1 | inactive
Oc1ccc(CCNCCCCCCNCCc2ccccc2)cc1O | inactive
BrCc1cccc(Oc2ccccc2)c1 | inactive
CCCCCOC(=O)CCCCC | inactive
C#Cc1cccc(Nc2ncnc3cc(OCCOC)c(OCCOC)cc23)c1 | inactive
CC(=O)CCC1=C(C)CCCC1(C)C | inactive
CCO/C=C1\N=C(c2ccccc2)OC1=O | inactive

Compound | Potency
O=C1c2ccccc2C(=O)c2c(Cl)cccc21 | inactive
O=Cc1ccccc1Cl | inactive
CCN1CCC[C@H]1CNC(=O)c1c(OC)ccc(Br)c1OC | inactive
CC1(C)CCC[C@]2(C)[C@H]3CCO[C@]3(C)CC[C@@H]12 | inactive
Nc1ccc(F)cc1F | inactive
CCC(Cl)C(Cl)C(Cl)CC(Cl)C(Cl)C(C)Cl (stereo not given) | inactive
NO | inactive
NCCN1CCOCC1 | inactive
C[C@H]1[C@@H](c2ccccc2)NC(=O)N1C | inactive
CNC(=S)NC | inactive
Cc1ccccc1N=Nc1ccc(N=Nc2c(O)ccc3ccccc23)c(C)c1 | inactive
CCN(CC)CCNc1ccc(CO)c2sc3ccccc3c(=O)c12 | inactive
COc1ccc2cc(S(=O)(=O)N[C@H](CC(=O)N[C@H](Cc3ccc(CN4[C@H](C)CCC[C@@H]4C)cc3)C(=O)N(C)C(C)C)c3ccc4c(c3)OCO4)ccc2c1 | inactive
CCCCN(CCC(=O)OCC)C(C)=O | inactive
CCc1cc(C2=C(C(=O)O)N(c3ccccc3C(F)(F)F)S(=O)(=O)c3ccccc32)cc2c1OCO2 | inactive
CO[Si](OC)(c1ccccc1)c1ccccc1 | inactive
CN(C)C(=O)NC1(c2ccccc2)CCN(CC[C@@]2(c3ccc(F)c(F)c3)CN(C(=O)c3ccccc3)CCO2)CC1 | inactive
Nc1ccc(O)c(N)c1 | inactive
O=C(O)Cc1ccc(Cl)cc1Cl | inactive
c1ccc(B(c2ccccc2)c2ccccc2)cc1 | inactive
